PPC-1+TRAIL kill: compounds killing PPC-1 cancer cells with TRAIL present (potentiator screen, no TRAIL-free arm). PPC-1 cells + TRAIL, ATPLite viability luminescence. cell killing (% activity), % at 4 µM or 5 µM. 220,000 tested, 0.41% active. AID 1443;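 active = cell killing above 50% in the first pass at 4 µM, then a duplicate retest at 5 µM averaging 50% or more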;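 also: plate controls were cells with TRAIL plus DMSO for no effect and medium-only wells lacking cells for full effect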
SENP7 inh: blocks the human protease SENP7; recombinant SENP7, Z-RLRGG-aminoluciferin luminescence, 40 min; inhibition, % at 5 µM; 330,000 tested, 1.5% active; AID 434973;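 active = inhibition above about 50% at the single test dose, limit read from the data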;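 also: plate controls were DMSO with enzyme for no effect and no enzyme buffer wells for full effect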
Target sequence (Q9BQF6 706-1050 limits assumed): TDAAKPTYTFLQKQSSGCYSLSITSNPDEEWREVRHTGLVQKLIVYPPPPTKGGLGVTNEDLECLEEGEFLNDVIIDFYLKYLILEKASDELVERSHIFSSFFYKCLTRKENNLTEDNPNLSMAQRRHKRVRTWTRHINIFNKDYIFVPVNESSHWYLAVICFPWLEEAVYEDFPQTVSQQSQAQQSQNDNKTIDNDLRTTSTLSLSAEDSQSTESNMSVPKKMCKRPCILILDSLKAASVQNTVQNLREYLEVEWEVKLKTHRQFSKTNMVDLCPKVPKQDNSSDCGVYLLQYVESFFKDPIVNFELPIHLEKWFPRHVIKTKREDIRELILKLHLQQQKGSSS
SENP8 block-1: blocks human SENP8 cleavage of Nedd8 substrate; Q96LD8; recombinant SENP8, Nedd8 substrate fluorescence; inhibition, % at 20 µM; 360,000 tested, 0.64% active; in the data active = inhibition mostly above about 40%, no sharp cut-off; inactive = mostly below about 27%
Target sequence (Q96LD8 whole entry, looked up): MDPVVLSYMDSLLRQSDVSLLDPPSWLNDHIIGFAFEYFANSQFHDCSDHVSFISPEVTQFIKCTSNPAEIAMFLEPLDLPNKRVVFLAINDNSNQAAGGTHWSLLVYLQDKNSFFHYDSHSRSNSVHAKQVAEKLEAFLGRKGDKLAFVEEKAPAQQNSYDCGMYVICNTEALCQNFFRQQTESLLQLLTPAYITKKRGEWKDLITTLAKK
C8 TRAIL sens: caspase-8 TRAIL sensitization | inhibition (viability loss, TRAIL sensitization), % at 10 µM | 360,000 tested, 1% active | NB7+C8 cells + TRAIL, ATPlite viability luminescence;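 active = compounds causing at least 50% loss of cell viability in the single-dose screen, relative to plate controls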
SENP8 block-2: blocks the human protease SENP8 | Q96LD8 | purified SENP8, Z-RLRGG-aminoluciferin cleavage, luminescence | inhibition, % at 10 µM | 330,000 tested, 1.2% active | AID 2540; in the data active = inhibition above about 50%
SENP6 inh: inhibitors of human SENP6 protease; Recombinant SENP6 catalytic domain, aminoluciferin luminescence; 330,000 tested, 1.8% active; inhibition, % at 10 µM; AID 2599;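 active = inhibition above about 50% at the single tested dose, limit read from the data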;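 also: plate controls were DMSO wells with enzyme for no effect and DMSO wells lacking enzyme for full effect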
PPC-1 tox: kills PPC-1 cells | shares compounds with PPC-1+TRAIL kill | PPC-1 viability, ATPlite luminescence, overnight | cytotoxicity, % at 5 µM | 1,200 tested, 50% active | AID 1447;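 active = reconfirmed compounds whose average cytotoxicity reaches 50% or more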;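 also: 0% = DMSO-treated cells and 100% = wells holding medium but no cells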
SENP8 conf: confirmation of human SENP8 protease inhibitors | shares compounds with SENP7 inh | Recombinant SENP8, Z-RLRGG-aminoluciferin luminescence, 60 min | inhibition, % at 12.5 µM | 6,200 tested, 40% active | AID 488912;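 active = mean inhibition across replicates above about 50%, limit read from the data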
SENP6 conf: confirmation of human SENP6 protease inhibitors; AID 488915; shares compounds with SENP7 inh; 6,200 tested, 58% active; recombinant SENP6, Z-RLRGG-aminoluciferin luminescence; inhibition, % at 12.5 µM
SENP7 conf: human SENP7 inhibition, confirmed; shares compounds with SENP7 inh; recombinant SENP7, Z-RLRGG-aminoluciferin luminescence, 40 min; inhibition, % at 12.5 µM; 6,200 tested, 69% active; AID 488917
Casp3 SENP sel: caspase-3 inhibition (SENP selectivity assay) | shares compounds with SENP7 inh | inhibition, % at 12.5 µM | AID 488918 | purified caspase-3, Z-DEVD-aminoluciferin luminescence, 60 min | 6,200 tested, 60% active;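 active = mean inhibition above about 50%, limit read from the data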;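 also: plate controls were enzyme with DMSO for no effect and wells without caspase-3 for full effect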
Target sequence (P42574 28-227 limits assumed): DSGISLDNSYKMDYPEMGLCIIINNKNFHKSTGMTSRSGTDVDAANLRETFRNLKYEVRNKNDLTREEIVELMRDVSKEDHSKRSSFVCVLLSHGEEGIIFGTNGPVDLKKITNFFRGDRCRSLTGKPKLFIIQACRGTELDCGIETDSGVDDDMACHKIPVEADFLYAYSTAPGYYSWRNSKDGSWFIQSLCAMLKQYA
Luc interf: counter-screen for SENP inhibitors: luminescence interference | shares compounds with SENP7 inh | Pre-incubated SENP8/Z-RLRGG-aminoluciferin, luciferase luminescence interference | inhibition, % at 12.5 µM | 6,200 tested, 39% active;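 active = mean inhibition above about 50% when retested at one dose, limit read from the data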;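 also: plate controls were DMSO wells with completed reaction for no effect and substrate without enzyme for full effect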
* marks the source's active call; other numbers are inactive results; i = inactive; · = no result shown. In the library only some 3% were active in any assay of this set; here they are far more common.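 The calls were made as follows, unless noted: active = mean inhibition above about 50% in the one-dose retest (limit read from the data); inactive = the rest.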

SMILES | PPC-1+TRAIL kill | SENP7 inh | SENP8 block-1 | C8 TRAIL sens | SENP8 block-2 | SENP6 inh | PPC-1 tox | SENP8 conf | SENP6 conf | SENP7 conf | Casp3 SENP sel | Luc interf
Cn1c(/C=C/c2ccccc2)nc2ccccc21 | 80.5* | 98.9* | -409.2 | 82.8* | 96.6* | 98.7* | 81.7* | 98.8* | 99.9* | 103.0* | 98.6* | 98.2*
Cc1ccc(C(=O)Nc2ccc3c(c2)CCC3)cc1 | 52.3* | 90.6* | 9.7 | 78.6* | 81.3* | 87.9* | 53.3* | 88.5* | 89.1* | 98.4* | 87.4* | 86.4*
COc1ccccc1OCCNC(=O)CNC(=O)c1ccc2c(c1)OCO2 | · | 0.5 | -3.5 | 8.3 | 8.6 | 0.4 | · | · | · | · | · | ·
COc1ccc2c(c1)sc1nc(-c3ccccc3)cn12 | 92.8* | 98.9* | 8.2 | 95.6* | 95.8* | 96.4* | 91.8* | 11.1 | 100.9* | 103.7* | 98.2* | 98.7*
O=C(CSc1nnc(Cc2cccs2)n1C1CCCCC1)N1CCCc2ccccc21 | 2.3 | 1.7 | 21.1 | 20.3 | -0.4 | -9.1 | 6.9 | · | · | · | · | ·
O=C(NC1=NCCS1)c1cc2ccccc2o1 | 57.6* | 60.3* | 8.6 | 57.6* | 34.1 | 52.5* | 51.3* | 46.8 | 47.5 | 81.3* | 77.1* | 58.1*
O=C(Nc1ccc(C(=O)c2ccccc2)cc1)c1ccccc1 | · | 28.6 | 17.7 | 13.5 | 19.6 | 38.5 | · | · | · | · | · | ·
Cc1nc2cc(NC(=O)Nc3ccccc3Cl)ccc2n1C | 71.0* | 97.3* | 6.4 | 73.3* | 93.4* | 88.4* | 72.2* | 85.7* | 92.4* | 99.3* | 94.3* | 90.8*
C/C(=N\NC(=O)c1ccc2c(c1)OCCO2)c1ccccc1 | 65.3* | 95.7* | 15.9 | 48.3 | 86.0* | 88.6* | 63.5* | 1.8 | 86.6* | 99.1* | 94.0* | 81.7*
Cc1ccccc1-c1cc2c(nn1)-c1ccccc1C2=O | 38.5 | 98.5* | 105.3* | 55.4* | 96.4* | 99.7* | 45.6 | 82.7* | 98.8* | 101.5* | 97.7* | 56.4*
COc1cc(N)ccc1NC(=O)c1cccs1 | -1.2 | -3.4 | 10.6 | 1.2 | -0.8 | 4.3 | 4.1 | · | · | · | · | ·
c1ccc(-c2nc(-c3ccccn3)nc(-c3ccccn3)n2)nc1 | 6.6 | -11.6 | -0.5 | 30.1 | -13.9 | -14.9 | · | · | · | · | · | ·
O=C(/C=C/c1ccc2c(c1)OCO2)Nc1cccnc1 | 60.5* | 85.2* | -256.8 | 70.3* | 77.3* | 84.2* | 56.7* | 3.8 | 79.9* | 96.9* | 89.3* | 75.9*
Brc1ccc(-c2nc(N/N=C/c3cccnc3)c3ccccc3n2)cc1 | 88.2* | 90.4* | -104.6 | 91.3* | 84.6* | 89.7* | 86.9* | 4.7 | 4.6 | 1.5 | 4.6 | 2.9
CCc1ccn2cc(-c3ccc4c(c3)OCO4)nc2c1 | 92.5* | 97.2* | -411.8 | 92.0* | 94.3* | 96.1* | 91.4* | 97.2* | 97.9* | 101.6* | 96.3* | 96.5*
Cc1ccc(N(C(=O)c2csnn2)C(C(=O)NCc2ccccc2)c2cccnc2)cc1 (centres undefined) | · | 0.1 | 2.6 | -12.8 | -7.0 | -10.8 | · | · | · | · | · | ·
N#Cc1c(-c2ccc(Br)cc2)cc(-c2cccnc2)nc1N | 21.1 | -8.6 | -413.3 | 7.8 | -8.4 | -16.6 | · | · | · | · | · | ·
C/C(=N\NS(=O)(=O)c1ccccc1)c1ccc2c(c1)OCO2 | 19.5 | -10.3 | 7.4 | 0.1 | -3.3 | 17.2 | · | · | · | · | · | ·
N#C/C(C(N)=O)=c1/ccc2c(c1)N1C3=C(CCCC3)CC3CCCCC31N=2 (centres undefined) | 28.4 | 0.1 | · | · | 10.6 | 10.1 | · | · | · | · | · | ·
COc1ccc(S(=O)(=O)N(C)CC(=O)N2CCC(C(N)=O)CC2)cc1 | 5.8 | -7.2 | 23.7 | -9.9 | -5.0 | -10.8 | 11.9 | · | · | · | · | ·
O=C(COc1ccccc1Cl)OCC(=O)N1CCN(S(=O)(=O)c2ccccc2)CC1 | 10.5 | -6.2 | 16.8 | -16.2 | 8.8 | -2.8 | 7.9 | · | · | · | · | ·
Cc1ccc(NC(=O)CN2C(=O)S/C(=C\c3ccc(-c4cccc(C(=O)O)c4C)o3)C2=O)cc1C | 31.7 | · | -385.6 | 3.5 | · | · | · | · | · | · | · | ·
Cc1cccc(-n2ncc3c(N4CCOCC4)ncnc32)c1 | 78.7* | 78.6* | 14.7 | 83.7* | 70.4* | 70.9* | 78.3* | 77.5* | 75.8* | 90.8* | 86.4* | 60.7*
Cc1ccc(C(=O)Nc2cc3ccccc3oc2=O)cc1 | 71.7* | 97.7* | -304.2 | 82.0* | 89.3* | 90.8* | 71.9* | 32.8 | 32.6 | 18.2 | 55.5* | 6.3
O=C(Nc1ccccn1)c1cc2ccccc2o1 | 81.3* | 98.1* | 7.6 | 83.2* | 95.1* | 97.2* | 79.7* | 52.1* | 97.8* | 101.4* | 97.3* | 96.1*
SMILES | PPC-1+TRAIL kill | SENP7 inh | SENP8 block-1 | C8 TRAIL sens | SENP8 block-2 | SENP6 inh | PPC-1 tox | SENP8 conf | SENP6 conf | SENP7 conf | Casp3 SENP sel | Luc interf
Cc1ccc2nc(NC(=O)c3ccco3)sc2c1 | 70.2* | 95.7* | -151.4 | 78.2* | 93.2* | 92.3* | 64.2* | 4.8 | 94.5* | 100.6* | 91.9* | 58.3*
CN(C)c1ccc(-c2nc3ccccc3c(=O)[nH]2)cc1 | 87.8* | 94.5* | i | 93.2* | 88.3* | 98.5* | 87.8* | 40.7 | 94.7* | 100.0* | 89.0* | 4.7
O=C1/C(=C/c2cccc(Br)c2)SC(=S)N1CCC(=O)N(CCO)c1ccccc1 | · | 8.6 | 17.7 | -8.4 | -5.1 | -8.5 | · | · | · | · | · | ·
O=C(/C=C\Nc1ccc2c(c1)OCO2)c1cccs1 | 81.9* | -4.0 | -2.4 | 78.4* | 93.9* | -14.2 | 81.6* | -7.3 | 99.8* | 103.7* | 97.9* | 34.9
O=C(Nc1nc(=O)c2ccccc2s1)c1ccccc1 | 26.2 | 41.4 | 18.7 | 34.2 | 42.9 | 59.7* | 32.9 | 19.9 | 52.9* | 17.4 | 26.6 | 11.2
O=C(c1ccc(-c2nc3ccccc3s2)s1)N1CCOCC1 | 88.1* | 96.0* | · | · | 93.6* | 96.9* | 88.1* | 90.7* | 97.0* | 101.1* | 96.3* | 68.8*
Cc1cccc(C)c1NC(=O)C1C2C=CC(C2)C1C(=O)O (centres undefined) | · | -3.1 | 9.7 | 6.4 | -11.3 | -6.0 | · | · | · | · | · | ·
c1ccc(-c2cc(-c3cc(-c4ccccc4)on3)no2)cc1 | · | · | 17.4 | 14.1 | · | · | · | · | · | · | · | ·
Cc1csc(NC(=O)c2cc3c(s2)CCC3)n1 | 51.1* | 87.0* | -77.5 | 83.5* | 82.4* | 90.2* | 46.6 | 88.6* | 88.2* | 99.0* | 89.4* | 91.1*

Compound activity (PubChem)
